# Measured values: PubChem BioAssay (NCI)
# About 83,000 compounds went through this panel and 20% of them were active in at least one assay; those are over-represented in the sample as a whole.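 Values shown are percent growth following 48 h exposure of cells in 96-well plates to a single concentration of compound; below 10 was considered active.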 The source made the active and inactive calls.
# Test system: HL-60(TB) leukemia
# Assay: NCI-60 one-dose screen, 48 h (100 = growth as untreated, 0 = no growth, -100 = all killed)
# Conditions: 10 µM unless noted
row,SMILES,growth
1,CCOC(=O)C1=C(C)NC(C)=C(C(=O)OCc2ccccc2)C1c1cccc(C#N)c1 (configuration not stated),16.1% (inactive)
2,COc1cc(/C=N/n2cnc3oc(-c4ccccc4)cc3c2=N)cc(CN2CCCC2)c1O,64.9% (inactive)
3,NC(N)=Nc1ccc(Oc2cccc(Nc3ccc(Cl)c(C(F)(F)F)c3)c2)cc1,1.32% (active)
4,CCCCCCCn1cc2c(NCCc3ccccc3)ncnc2n1,106% (inactive)
5,Cc1c(NC(=O)CSc2nc3sc4c(c3c(=O)n2-c2ccc(Cl)cc2)CCCC4)c(=O)n(-c2ccccc2)n1C,80% (inactive)
6,C#Cc1nc(C(C)=O)cs1,100% (inactive)
7,N#Cc1c(-c2cccs2)cc(-c2cnccn2)nc1SCC(=O)N/N=C/c1cccs1,96.2% (inactive)
8,Nn1c(=O)n(-c2cccc(C(F)(F)F)c2)c(=O)c2cc(-c3ccc(F)cc3F)ccc21,-45.9% (active)
9,CCOC(=O)c1ccccc1NC1=C(Cl)C(=O)c2nc(C)ccc2C1=O,70.9% (inactive)
10,CC(=O)Nc1ccc(C)c(Nc2cc(-c3ccc(-n4cccn4)cc3)[nH]n2)c1,12.8% (inactive)
11,O=C(N/N=C\c1ccc(Cl)cc1)c1ccc2nc(-c3ccc(Br)cc3)[nH]c2c1,41.5% (inactive)
12,COc1ccc(NC(=O)Nc2ccc3c(ccn3C(=O)c3cccc(F)c3)c2)cc1,85.2% (inactive)
13,CN(C)CCNc1ccc2ncc(C#Cc3cncc(C(=O)Nc4ccc(CN5CCN(C)CC5)c(C(F)(F)F)c4)c3)n2n1,-32.1% (active)
14,Cc1ccc(-c2csc(N/N=C/c3cccs3)n2)cc1,84.2% (inactive)
15,Cc1ccc(NC(=O)Nc2nc3ccc([N+](=O)[O-])cc3s2)cc1,-17.2% (active)
16,COc1cc2nc(Cl)nc(Nc3cccc(C4=Nc5c(N)nc(N)nc5NC(c5ccc6c(c5)OCO6)C4)c3)c2cc1OC (configuration not stated),68.4% (inactive)
17,O=C(O)c1ccc(-n2cc(CNc3ccc(F)cc3)c(-c3ccc(C(F)(F)F)cc3)n2)cc1,87.1% (inactive)
18,N#C/C(=C\c1ccc2ccccc2c1)C(=O)Nc1sc2c(c1C#N)CCC2,103% (inactive)
19,COc1cc(-c2nn(C(C)(C)C)cc2-c2ccnc(NCCCNS(=O)(=O)c3ccc(C)cc3)n2)ccc1Cl,108% (inactive)

row,SMILES,growth
1,O=S(=O)(NCCCNc1nccc(-c2[nH]c(-c3ccccc3)nc2-c2ccc(F)c(O)c2)n1)c1cccc2ccccc12,59.4% (inactive)
2,Cc1ccc(Nc2ncnc3c2c(C)nn3-c2ccc([N+](=O)[O-])cc2)cc1,96.7% (inactive)
3,COc1ccc(NC2=CC(=O)C(C)=C(C)C2=O)cc1,80.2% (inactive)
4,CC(=O)Nc1ccccc1-c1nc2ccccc2s1,99.5% (inactive)
5,CNc1ncc2cc(-c3ccc(-c4ncccc4F)cc3Cl)c(=O)n(CC3OCC(N)CO3)c2n1 (configuration not stated),20.5% (inactive)
6,COC(=O)c1ccc(NC(=S)N2CCc3ccc([N+](=O)[O-])cc3C2)cc1O,97.7% (inactive)
7,CNC(=O)c1cc(-c2ccc(NC(=S)Nc3cc(C(F)(F)F)cc(C(F)(F)F)c3)cc2)nc2cccnc12,121% (inactive)
8,CCC(CC)n1c(=O)c(SC2=NC3C(NN2)N(CC)C(=O)N3CC)c(C(=O)O)c2ccccc21 (configuration not stated),0.469% (active)
9,O=C(c1ccc(Cl)cc1)C1[C@H](c2ccc(Cl)cc2)[C@@H](c2ccccc2)NC12C(=O)Nc1ccccc12 (some centres not stated),49.3% (inactive)
10,CCOC(=O)c1c(NC(=O)c2cccc(C(F)(F)F)c2)sc2c3c(ccc12)OCN(C)C3,-56.3% (active)
11,COc1ccc2c(c1)c(-c1cc(N)n3nc(-c4cn(C)c5ccc(OC)cc45)cc3n1)cn2C,5.19% (active)
12,COC(=O)c1[nH]nc2c1C1(C(=O)c3cccc4cccc1c34)C(C#N)=C(N)O2 (configuration not stated),82.5% (inactive)
13,Cc1csc(/N=C(N)/N=C(\N)c2cccnc2)n1,65.9% (inactive)
14,COc1ccc(NC(=O)CSc2nnc(-c3ccc4nc(-c5ccccc5)[nH]c4c3)o2)cc1,101% (inactive)
15,CCCn1cnc2c(c1=N)C(c1ccc(OC)cc1)c1sc3c(CC)cccc3c1O2 (configuration not stated),-12.9% (active)
16,NC(=O)n1c(=O)n(-c2cccc(C(F)(F)F)c2)c(=O)c2cc(-c3ccc(F)cc3F)ccc21,-49.4% (active)
17,COc1ccc(COc2ccc(/C=C3/C(=O)Nc4cc(Cl)ccc43)cc2)cc1,119% (inactive)
18,C#C[C@]1(O)CC[C@H]2[C@@H]3CC=C4c5sc(Nc6ccc(C)cn6)nc5CC[C@]4(C)[C@H]3CC[C@@]21C,-43.3% (active)
